The whole screen tested about 360,000 compounds, of which about 2,600 (0.72%) were called active. This excerpt belongs to a sample that is enriched for actives. Unmarked numbers belong to inactive results.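 Rule for the calls: active = inhibition of the luminescence signal of 40% or more relative to plate controls, in a single-dose primary screen at 18.75 µM; inactive = the rest.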
Experiment: HIF-2a reporter inhibitors, primary screen, luminescence, 786-0 RCC cells (AID 624352)
Details: 786-0 RCC cells HIF-2a reporter, luciferase luminescence, overnight; at 18.8 µM; active compounds read high
With `CC(C)Cn1c(N)c(C(=O)COC(=O)C2CCCN2C(=O)c2cccs2)c(=O)n(C)c1=O` (configuration not stated) the inhibition was 4.33%.
In the case of `O=[N+]([O-])/C=C/c1ccc2c(ccn2Cc2ccccc2)c1`, the inhibition is reported as 92.5% (active).
Work on `CC1(C)C2CCC13CS(=O)(=O)NC3C2` (configuration not stated) yielded an inhibition of 14.9%.
For `N#Cc1ccc(OCC(=O)Nc2nc(-c3ccccn3)cs2)cc1`, the inhibition was 21.4%.
For `COC(=O)Cc1[nH]n(-c2nc3ccccc3s2)c(=O)c1C(C)=Nc1ccc(OC)cc1`, the inhibition was 80.1% (active).
`O=C(NC(=S)Nc1ccc(Cl)cc1Cl)C1CC1` gave an inhibition of -294%.
With `Cc1ccnc(NC(=O)CCNS(=O)(=O)c2ccc(C)c(C)c2)c1` the inhibition was -176%.
Molecule `O=C(COC(=O)c1cccc(Cl)c1)NC1CCCCCCC1` has an inhibition of 6.27%.
Work on `COC(=O)c1cc(C(=O)NC(C)C2CC3CCC2C3)cc([N+](=O)[O-])c1` (configuration not stated) yielded an inhibition of 18.1%.
For `CC(NCC(=O)Nc1ccccc1C(=O)NC1CC1)c1ccccc1Cl` (configuration not stated), the inhibition was 3.17%.
In the case of `COc1ccc(CNC(=O)COC(=O)c2sccc2C)cc1OC`, the inhibition is reported as -10.1%.
`CCCn1c(C)cc(C(=O)COC(=O)c2c(C)nn(-c3ccccc3)c2C)c1C` showed an inhibition of -28.6%.
In the case of `Cc1ccsc1C(=O)OCC(=O)c1cc(C)n(CC2CCCO2)c1C` (configuration not stated), the inhibition is reported as 64.7% (active).
`CCCCN(C(=O)CCNC(=O)NC12CC3CC(CC(C3)C1)C2)c1c(N)n(CCCC)c(=O)[nH]c1=O` showed an inhibition of 4.48%.
With `Oc1c(CN2CCOCC2)ccc(CN2CCOCC2)c1O` the inhibition was 9.75%.
For `O=C1C(Cl)=C(Oc2ccccc2)C(=O)c2ccccc21`, the inhibition was 88.1% (active).
`COc1ccc(C(CNC(=O)c2ccc(S(=O)(=O)Nc3ccccc3F)cc2)N(C)C)cc1` (configuration not stated) showed an inhibition of 4.08%.
Molecule `Nc1nc(Br)c2ccccc2c1-c1ccc(F)cc1` has an inhibition of 5.57%.
`Cn1c(=NC(=O)c2ccc3c(c2)OCCO3)sc2cc(S(C)(=O)=O)ccc21` gave an inhibition of -28.1%.
For `O=C(O)c1ccc(N=NN2CCOCC2)cc1`, the inhibition was 10.1%.
For `O=C(O)c1cccc(N=NN2CCCCCC2)c1`, the inhibition was 42.7% (active).
Molecule `O=C(c1ccccc1)C(O)(CN1CCCCC1)c1ccccc1` (configuration not stated) has an inhibition of 13.3%.
Work on `COc1ccc(CNc2c(CO)cnc3c2cnn3C)cc1` yielded an inhibition of 17.6%.
For `CCN(CC)S(=O)(=O)c1ccc(NC(=O)c2cccnc2Cl)c(NC(=O)c2cccnc2Cl)c1`, the inhibition was 86.1% (active).
Work on `Cc1ccc(CNC(=O)c2cccnc2Cl)cc1` yielded an inhibition of 2.18%.
Molecule `CCN(CC)S(=O)(=O)c1ccc(NC(=O)c2cnc(C)cn2)cc1` has an inhibition of 11%.
`C=CCN(C(=O)Cn1ncc2c1-c1cc(C)ccc1OC2)c1ccccc1` showed an inhibition of 8.04%.
With `CN(C)C(=O)c1cccc(-c2cnc3c(NC=O)cc(-c4ccc(F)cc4)cn23)c1` the inhibition was 9.01%.
With `CS(=O)(=O)N(Cc1ccc(Cl)cc1)c1ccc(C(=O)NCCSCc2ccco2)cc1` the inhibition was 43.2% (active).
In the case of `COc1cc2c(C(=O)O)c(C)n(C)c2c2ccccc12`, the inhibition is reported as -195%.
`COc1ccccc1CN(C)c1nnnn1-c1ccccc1` showed an inhibition of 15.6%.
`Brc1ccc(CN2CC[C@H]3C=CCc4cccc(c43)C2)cc1` gave an inhibition of 11.8%.
Molecule `Cc1[nH]c2ccccc2c1C(=O)c1cc([C@H](NC(=O)OC(C)(C)C)C(C)C)sc1N` has an inhibition of 2.29%.
`COc1ccc(CC(N)c2csc(NC(=O)NC(c3ccccc3)c3ccccc3)n2)cc1` (configuration not stated) gave an inhibition of 4.75%.
For `COc1ccc2c(c1OC)C(=O)OC2Nc1nc(-c2ccccc2)cs1` (configuration not stated), the inhibition was 57.8% (active).
Work on `COc1ccc(CCNC(=O)Nc2ccc3c(c2)c(=O)n(C)n3C)cc1OC` yielded an inhibition of 3.46%.
For `N#C/C(=C(\O)C(F)(F)F)c1nnc2n1CCCCC2`, the inhibition was 19.1%.
Work on `CCCC(C(=O)N1CCOCC1)N1C(=O)C2C3C=CC(C3)C2C1=O` (configuration not stated) yielded an inhibition of 5.26%.
`CCCc1nc2c([nH]1)C(c1cccnc1)C(C#N)=C(N)O2` (configuration not stated) showed an inhibition of 20.2%.
Molecule `CC(=O)N(CN1C(=O)C2C3C=CC(C3)C2C1=O)c1cccc(Cl)c1` (configuration not stated) has an inhibition of 9.8%.
For `Cc1cccc2sc(N(CCCN(C)C)C(=O)CCS(=O)(=O)c3ccccc3)nc12`, the inhibition was 56.1% (active).
For `COc1ccc(/C=C2/SC(=O)N(CCCCCC(=O)Nc3ccccc3C(=O)O)C2=S)cc1`, the inhibition was 84.2% (active).
With `O=[N+]([O-])c1ccc(CN2CC(N3CC=CC3)CS2(=O)=O)cc1` (configuration not stated) the inhibition was 3.7%.
`CCOC(=O)c1sc(/N=C/C2=C(O)CC(C)(C)CC2=O)c(C(=O)OCC)c1C` showed an inhibition of -268%.
Molecule `COc1ccc(NC(=O)C2C3C=CC(C3)C2C(=O)NCc2ccccn2)c(OC)c1` (configuration not stated) has an inhibition of 10.9%.
`NS(=O)(=O)c1cc2c(cc1Cl)NC(C(Cl)Cl)NS2(=O)=O` (configuration not stated) gave an inhibition of 2.3%.
In the case of `C=CCOc1ccc(/C=C2\SC(=S)N(CCC(=O)O)C2=O)cc1`, the inhibition is reported as 90.6% (active).
`CSC1=N/C(=C\C=C\c2cccs2)C(=O)S1` gave an inhibition of -28.6%.
In the case of `CCCOc1ccc(C(=O)C(CCC(CNCC)C(=O)c2ccc(OCCC)cc2)CNCC)cc1` (configuration not stated), the inhibition is reported as 98.1% (active).
With `O=c1oc2ccccc2cc1-c1cn(-c2ccccc2)c(=S)[nH]1` the inhibition was 73.6% (active).
In the case of `Cc1ccc(N(Cc2cc(=O)[nH]c3ccccc23)C(=O)CCl)cc1`, the inhibition is reported as 45.7% (active).
`O=C(O)CC(SCC(=O)Nc1ccc(Br)cc1)C(=O)O` (configuration not stated) gave an inhibition of 2.54%.
For `COc1ccc(OC)c(NC(=O)C2CCCN2S(=O)(=O)c2cccc3nsnc23)c1` (configuration not stated), the inhibition was 16.7%.
`COc1ccc([N+](=O)[O-])cc1N(CC(=O)Nc1ccccc1C(=O)N1CCOCC1)S(C)(=O)=O` showed an inhibition of 3.69%.
Work on `O=C(c1ccccc1Cl)N(Cc1ccccc1F)N1C(=O)CCCC1=O` yielded an inhibition of 16.7%.
Work on `CCOCCCN(C(=O)Cn1nnc(-c2ccc(OC)c(OC)c2)n1)C(CC)C(=O)NC1CCCC1` (configuration not stated) yielded an inhibition of 18.1%.
`Cc1ccc(NNC(=O)c2cccs2)cc1Cl` gave an inhibition of -22.8%.
In the case of `Cc1ccc(-c2cc(C(=O)N/N=C/C=C/c3ccccc3)n[nH]2)o1`, the inhibition is reported as -1.73%.
In the case of `CC(=O)c1cccc(-c2ccc(CN3C(CC(C)C)C(=O)N(Cc4cn(CC5CCCCC5)nn4)CCS3(=O)=O)cc2)c1` (configuration not stated), the inhibition is reported as 4.21%.
In the case of `O=C(CNCc1ccco1)Nc1cc(S(=O)(=O)N2CCOCC2)ccc1N1CCCC1`, the inhibition is reported as 12.6%.
With `O=C(CNC(=O)OCc1ccccc1)Oc1cc2oc(=O)cc(-c3ccccc3)c2cc1Cl` the inhibition was -13.9%.
For `NC(N)=Nc1nc2ccc(Br)cc2c(=O)[nH]1`, the inhibition was -20.2%.
